From ChEMBL document CHEMBL3988442, “University of Dundee, Small-Polar-MMV Screening Library” (2021)
In all, about 48,000 compounds went through this assay and about 13,000 (27%) showed an effect of 50% or more. The list shows a part of the results.

Each molecule was assayed on Wolbachia pipientis (assay: Anti-Wolbachia Cell-Based Screen). Details: 5 µM.
Type: functional
Parameters: scale not given: in the data most compounds retested in dose-response had high values

Row | SMILES | Percent Effect [%]
1 | CCC(CC)c1nnc(NC(=O)N2CCCC(NC(C)=O)C2)s1 (centres undefined) | -9.059
2 | CCCOc1cc(Cl)c(CN2CCNC(C(=O)NC3CC3)C2)cc1OC (centres undefined) | -0.8522
3 | Cc1ccc(S(=O)(=O)NC(=O)COc2ccc(CC#N)cc2)s1 | -2.544
4 | Nc1cc(-c2c[nH]nc2C2CCCN2S(=O)(=O)c2ccccc2)ccn1 (centres undefined) | 96.1
5 | O=C1[C@H]2CN(c3cnccn3)C[C@H]2CN1CC1CC1 | -18.33
6 | Cc1ccc(Cl)cc1NS(=O)(=O)c1cc(C(N)=O)n(C)c1 | -91.07
7 | Cc1ccc(CN2CCC3(CCCN(Cc4ccc(F)c(F)c4)C3)C2)o1 (centres undefined) | -5.305
8 | CC(C)N1CCC(c2cc(C(F)(F)F)n3ccnc3n2)CC1 | 75.91
9 | CN(c1ncccc1CNS(=O)(=O)N1CCOCC1)C1CCCCC1 | 1.985
10 | Cc1cc(C)cc(C2(C(=O)NCC(C)CN3CCCC3=O)CC2)c1 (centres undefined) | 2.33
11 | COc1ccc(CN2CCCCCC2c2cccs2)c(O)c1 (centres undefined) | 114.4
12 | Fc1cccc(N2CCCC3(CN(Cc4ccco4)CCO3)C2)c1.O=C(O)C(F)(F)F.O=C(O)C(F)(F)F (centres undefined) | -7.933
13 | O=C1CCN(Cc2cnc3c(-c4ccccc4)cnn3c2)CCN1 | 2.207
14 | CC(C)Nc1cccc(CNC(=O)N2CCC[C@@H]2CO)c1 | -12.14
15 | CN(C)C(=O)COCc1ncn2c1CN(c1ncc(F)cn1)CCC2 | 5.015
16 | O=c1[nH]c(-c2ccc(Cl)cc2)nc2c1CCNC2 | -17.05
17 | COc1ccc(C2CC(=O)NCc3nc4ccccn4c32)cn1 (centres undefined) | -7.087
18 | CN1CC[C@H](c2nnc(Cc3c[nH]c4ccccc34)o2)C1 | -2.7
19 | N#Cc1ccc(SCCC(=O)NC(N)=O)cc1 | 0.3622
20 | CC1CCN(C)c2ccccc2N1C(=O)c1ccnc(-n2cncn2)c1 (centres undefined) | -2.842
21 | CO[C@@H]1CCN(Cc2nccn2C)[C@H]1Cc1cccnc1.O=C(O)C(F)(F)F.O=C(O)C(F)(F)F | 5.954
22 | Cn1ccc(CN2CCCC23CCN(Cc2ccccc2F)CC3)n1.O=C(O)C(F)(F)F.O=C(O)C(F)(F)F | 125.7
23 | Cc1nnc(NCc2cccnc2N(C)C)c(C#N)c1C | -6.334

Row | SMILES | Percent Effect [%]
24 | COCc1cc(N2CCN(c3ccc(Cl)cn3)CC2)n2nccc2n1 | -13.5
25 | Cc1ccc(C#N)c(N2CCCC(c3nccn3Cc3cscn3)C2)n1 (centres undefined) | 8.413
26 | O=C(c1cncc(Br)c1)N1CCCc2c(F)cc(F)cc21 | -4.9
27 | CCCc1ccc(C(C)Nc2ncnc3c2CCNC3)cc1 (centres undefined) | -93.4
28 | COCCOCCNC(=O)N1CCN(c2ccccc2C#N)CC1 | 9.744
29 | CCN(C(=O)NCCc1cccc(F)c1F)C(C)CS(C)(=O)=O (centres undefined) | 8.569
30 | CNc1nc(N2C[C@H](NC(=O)CCOC)[C@@H](C3CC3)C2)nc2c1CCC2 | -18.85
31 | CCSCCNc1cc(C)nc2c(C)c(C)nn12 | 76.05
32 | CN1CCCC1c1cccc(Cc2ccc(F)cc2)n1 (centres undefined) | 109.9
33 | Cc1nc(CCN)cc(N2CCOc3ccc(Cl)cc3C2)n1 | 10.69
34 | O=C(N1CCCC1)N1CCOCC2(C1)CN(c1ccccc1)C(=O)CO2 (centres undefined) | 96.63
35 | O=C1CN(C(=O)C2CCOCC2)CCN1Cc1ccc(Cl)cc1 | -5.322
36 | O=C(O)C(F)(F)F.O=C1[C@H]2CN(C3CCOCC3)C[C@H]2CN1Cc1cccc(F)c1 | -0.9945
37 | CCC1CCCCCN1C(=O)c1coc(S(=O)(=O)N(C)C)c1 (centres undefined) | 15.41
38 | CN1CCc2c(sc3c2C(=O)NC(/C=C/c2ccccc2)N3)C1 (centres undefined) | 102.8
39 | CNC(=O)CSC(C)c1ccc(Br)cc1 (centres undefined) | -4.092
40 | COCCOCCNc1cncc(Br)c1 | -4.495
41 | Cc1noc([C@H]2C[C@H]3OCC[C@H]3N(Cc3cccs3)C2)n1.O=C(O)C(F)(F)F | -3.779
42 | CCN(CC(F)(F)F)C(=O)C1CCCN(Cc2ccccn2)C1 (centres undefined) | 10.59
43 | Cc1ccc(N2C[C@H](C)[C@]3(CCN(c4cccnc4)C3=O)C2)nn1.O=C(O)C(F)(F)F.O=C(O)C(F)(F)F | 82.56
44 | O=C(Cc1ccsc1)NCCc1ccoc1 | -2.885
45 | Cn1c2c(c(=O)n1C)CN(S(=O)(=O)c1cccs1)CCC2 | -5.821
46 | COC(C)(C)CC(C)NC(=O)Nc1ccccn1 (centres undefined) | 11.35

Row | SMILES | Percent Effect [%]
47 | O=C(O)C(F)(F)F.O=C1COC2(CCN(Cc3nccs3)CC2)CN1CC1CC1 | -7.755
48 | CCc1nnsc1C(=O)NCCC1CN(C(C)C)CCO1 (centres undefined) | 2.098
49 | Nc1nccc(C2CCCN(CC3CC3)C2)n1 (centres undefined) | 142.8
50 | O=C(c1cnc(-c2ccccc2)nc1)N1CCOC2(CCCC2)C1 | -7.447
51 | Cc1ccccc1C(=O)NCc1ccc(N2CCNC(=O)C2)cc1 | 3.423
52 | Cc1nn(C)c(C)c1CN(C)C1CCN(c2ncnc3[nH]cnc23)CC1 | 0.8279
53 | N#Cc1ccc(C(=O)N2CCC(c3ncc[nH]3)CC2)cn1 | 118.6
54 | CO[C@H]1CNC[C@@H]1NC(=O)c1cc(C)nc2c(C)cc(C)cc12 | 0.2692
55 | Cc1n[nH]c(C)c1CNC(=O)NC1CCCN(c2ccccc2F)C1 (centres undefined) | -5.16
56 | Cc1ccc(C(=O)N2C[C@H](OCc3cccnc3)[C@H]3COC[C@H]32)cn1 | 93.92
57 | Cc1cc(NC(C)C(=O)N2CCN(c3ncccn3)CC2)ccc1F (centres undefined) | -7.766
58 | O=C(CCc1ncc(-c2ccc(F)cc2)o1)NCCN1CCOCC1 | 3.155
59 | O=C(O)C(F)(F)F.O=C(c1c[nH]cn1)N1CCC(F)(F)C2(CCN(c3ncccn3)C2)C1 (centres undefined) | 7.042
60 | Cc1noc2ncc(C(=O)N3CCCC3c3ccncc3)cc12 (centres undefined) | 1.131
61 | COc1cccc(CN2CC[C@H](c3nnc(C)o3)C2)c1 | 12.81
62 | Cc1noc(C(C)C)c1C(=O)NCC(c1ccsc1)N(C)C (centres undefined) | -2.505
63 | COc1cccc(OCC2CCCN(C(=O)CCn3ccnc3)C2)c1 (centres undefined) | -97.21
64 | Cc1cnn(CC2CCCN2C(=O)c2cc(C)nc3[nH]nc(C)c23)c1 (centres undefined) | 150.6
65 | Cc1ccc(CN2CCC3(CC2)CN(c2ccccc2)C(=O)CO3)o1.O=C(O)C(F)(F)F | 119.8
66 | O=C(CCn1ccc2cc(Br)ccc21)/N=c1\[nH]nc(C2CCCO2)s1 (centres undefined) | 98.02
67 | CNC(=O)[C@@H]1[C@@H](c2ccccc2)CN2CCN(Cc3cccs3)C[C@H]12 | 88.53
68 | CN(C(=O)COc1ccc(F)cc1)[C@@H]1CS(=O)(=O)C[C@H]1O | 1.163
69 | O=c1c(CN2CCOCC2)coc(O)c1CN1CCOCC1 | 110.9
